# Experimental data: PubChem BioAssay AID651616 (The Scripps Research Institute Molecular Screening Center, 2012)
# The whole screen tested about 5,600 compounds, of which about 4,400 (79%) were called active. The set was probably picked from earlier hits. Not all results are given here. A number with no mark means an inactive call. No stated cut-off is given here; in the data, active means inhibition above about 27%; inactive means the rest.
# Molecular target: Fructose-bisphosphate aldolase (Mycobacterium tuberculosis (strain ATCC 25618 / H37Rv)) (UniProt P9WQA3)
# Sequence (P9WQA3 whole entry, looked up): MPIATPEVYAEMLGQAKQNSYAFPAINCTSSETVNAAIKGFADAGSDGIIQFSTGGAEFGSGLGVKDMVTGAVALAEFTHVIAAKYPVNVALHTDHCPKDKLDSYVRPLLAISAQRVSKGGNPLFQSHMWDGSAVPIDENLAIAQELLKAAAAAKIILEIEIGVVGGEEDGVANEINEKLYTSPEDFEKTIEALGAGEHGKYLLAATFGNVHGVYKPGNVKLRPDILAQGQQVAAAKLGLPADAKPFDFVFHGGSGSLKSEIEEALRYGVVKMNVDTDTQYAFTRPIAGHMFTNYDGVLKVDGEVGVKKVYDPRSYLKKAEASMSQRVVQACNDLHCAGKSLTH
# Assay: M. tuberculosis aldolase blockers, biochemical, fluorescence, strain H37Rv, confirmation (AID 651616);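 further: 0% = vehicle wells and 100% = reference inhibitor wells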
# Details: purified M. tuberculosis FBA, fluorescence read-out, at 1 µM, stronger effect = higher value
row,Compound,inhibition
1,COCC(C)OC(=O)c1c(N)n(CCCN2CCOCC2)c2nc3ccccc3nc12 (stereo not given),-0.37%
2,Cc1ccc2nc(-c3ccco3)c(Cc3cccc(Cl)c3)n2c1,94.1% (active)
3,Cc1ccc(-n2c(=O)c(C#N)cc3c(=O)n4ccccc4nc32)cc1C,21.8%
4,CCOc1ccc2nc(Nc3nc4ccc(NC(C)=O)cc4s3)sc2c1,19%
5,CCCc1nc2oc3c(=O)[nH]cnc3c2c2c1COC(C)(C)C2,108% (active)
6,Cc1ccc(-c2nc(C#N)c(NCCCn3ccnc3)o2)cc1,41.3% (active)
7,O=C(Nc1ncc2c(n1)-c1ccccc1OC2)c1ccc(Cl)cc1,93.8% (active)
8,COc1ccc(-c2ccc(C(=O)NC(C)C)c3occc23)c(C)c1,112% (active)
9,Cc1cc(C)c2c(n1)sc1c(=O)n(-c3ccccc3)c(=O)[nH]c12,75.8% (active)
10,COc1ccccc1C(=O)Nc1ccc(OCC(=O)N2CCCCC2)cc1,183% (active)
11,Cc1ccsc1C(=O)N[C@@H](C)c1nnc2ccccn12,125% (active)
12,CCc1ccc(-c2cc(C(=O)NCc3ccco3)c3ccccc3n2)s1,-6.79%
13,COc1ccc(C2CC(c3cccs3)=NN2c2ccc(F)cc2)cc1OC (stereo not given),101% (active)
14,COc1ccc(-c2cc(C(=O)Nc3ccccc3O)c3ccccc3n2)cc1,133% (active)
15,Cn1cc(-c2ccccc2)cc(C#N)c1=O,79.6% (active)
16,COCCCNC(=S)NCCNc1nc2cc(C)c(C)cc2cc1C#N,91.5% (active)
17,CCC(=O)Nc1ccc2nn(-c3ccc(F)cc3)nc2c1,88% (active)
18,CCOC(=O)CSc1nc2c(c(=O)n(Cc3ccccc3Cl)c(=O)n2C)n1C,48.6% (active)
19,O=C(NCCN1CCOCC1)c1cc(-c2cccs2)nc2ccccc12,8.64%
20,Cc1ccc(C2Nc3ccccc3C(=O)N2CCN2CCNC2=O)cc1 (stereo not given),-6.16%

row,Compound,inhibition
1,O=C(NCc1cccc(Cl)c1)C1=CC=CN2CCS(=O)(=O)N=C12,11.8%
2,CCC1C(=O)c2ccccc2N(C)C1=O (stereo not given),7.44%
3,O=C1NC(c2cccc(Cl)c2)Nc2ccccc21 (stereo not given),102% (active)
4,COc1cccc2sc3cc(NCC[C@@H]4CCCN4C)ccc3c(=O)c12,77.9% (active)
5,Oc1ccccc1C1=NN(c2ccccc2)C(c2ccccc2)C1 (stereo not given),107% (active)
6,C=CCc1c(C)nc2cc(-c3ccccc3)[nH]n2c1=O,56.1% (active)
7,COC(=O)c1cc(-c2cccs2)nc2ccccc12,136% (active)
8,Cc1nc2c(-c3ccccc3)c(C)[nH]n2c(=O)c1Cl,105% (active)
9,CN(C(=O)COc1ccccc1)c1nnc(-c2ccncc2)s1,"830% [above what the read-out allows, likely interference] (active)"
10,O=c1oc2ccccc2cc1-c1cn(-c2ccccc2)c(=S)[nH]1,17.6%
11,CCOC(=O)NN1C(=O)c2ccccc2NC1c1cccc(O)c1 (stereo not given),136% (active)
12,COc1ccccc1-c1oc2ccccc2c1C#CCCCCO,170% (active)
13,CCOC(=O)c1[nH]c2ccc(OC)cc2c1NC(=O)CCN1CCN(Cc2ccccc2)CC1,3.58%
14,CCSc1nnc(-c2cc3c(s2)-c2ccccc2CC3)o1,76.8% (active)
15,CC(=O)c1sc2nc(SCC(=O)N3CCCCC3)[nH]c(=O)c2c1C,76.2% (active)
16,COCCCn1c(CCC(=O)O)ccc1-c1ccc(F)cc1,46% (active)
17,CC(C)CN1CCNC(=O)C1CC(=O)N(C)CC1CCOCC1 (stereo not given),138% (active)
18,COc1ccc(-c2oc3ncnc(NCCCO)c3c2-c2ccc(OC)cc2)cc1,51.9% (active)
19,COCCNc1cc(-c2ccccc2)nc2cc(-c3cccc(F)c3)nn12,133% (active)
20,CCc1c(C)c2ccc(OC3CCCCC3=O)cc2oc1=O (stereo not given),99.7% (active)

row,Compound,inhibition
1,CC(Nc1nc(N2CCOCC2)nc2ccccc12)c1ccccc1 (stereo not given),56.5% (active)
2,Cc1cc(=O)oc2c3c(cc(OCC(=O)NCC(O)c4ccccc4)c12)OC(C)(C)CC3 (stereo not given),62% (active)
3,COc1ccc(-n2cc(CNC3CCOCC3)c(-c3cccc(F)c3)n2)cc1,18.8%
4,CC(OC(=O)c1ccccc1NCCO)C(=O)Nc1ccnn1C(C)C (stereo not given),81.6% (active)
5,CCCN(C(=O)CSc1nnc(N)s1)c1c(N)n(Cc2ccccc2)c(=O)[nH]c1=O,59.2% (active)
6,C=CCn1c(CCNC(=O)c2ccccc2F)nnc1SCC(=O)Nc1ccc(OC)cc1,"586% [above what the read-out allows, likely interference] (active)"
7,O=C(c1cc(-c2ccco2)nc2ccccc12)N(Cc1nnc(-c2ccc(Cl)cc2)o1)C1CC1,120% (active)
8,CN(CCOc1ccccc1)C(=O)c1cc(-c2ccco2)nc2ccccc12,5.04%
9,COc1ccc(-c2nc3cc(C)ccn3c2NC2CCCCC2)cc1SC1CCCCC1,53.2% (active)
10,O=C(NCCN1CCOCC1)c1ccc2c(c1)N(Cc1ccc(Cl)cc1)CCS2,56.6% (active)
11,Cn1cccc1-c1nc2ccccc2n1C,13.3%
12,Cc1ccc2nc(/C(C#N)=C\c3ccc(OC(=O)c4cccs4)cc3)[nH]c2c1,53.5% (active)
13,CC(C)Cn1c(N)c(C(=O)NCc2cccs2)c2nc3ccccc3nc21,41.1% (active)
14,COCc1cc(=O)[nH]c2cc(NC(=O)C(F)(F)F)c(C)cc12,73% (active)
15,CN1CCN(CCCNC(=O)c2ccc(/C=C3\Oc4ccccc4N(Cc4ccc(Cl)cc4)C3=O)cc2)CC1,-4.52%
16,COC(=O)COc1cc(C)cc2oc(=O)c3c(c12)CCCC3,124% (active)
17,O=C(CN1C(=O)c2cccc3cccc(c23)C1=O)N1CCCCC1,70.8% (active)
18,Cc1nc2ccc(NC(=O)N3CCC(c4ccccc4)C3)cc2nc1C (stereo not given),98.1% (active)
19,COc1ccc(C2CC(c3cccs3)=NN2c2ccccc2)cc1 (stereo not given),38.9% (active)
20,COc1ccc(C2NC(=O)c3ccccc3N2)cc1 (stereo not given),146% (active)
